The text below walks through data of PubChem BioAssay.

The subject of assay [1] is Plasmodium falciparum Sir2 (PF13_0152, Sir2A). The assay is described as follows: Plasmodium falciparum Sir2A binding compounds – biochemical, small-molecule microarray, 635 nm fluorescence, primary screen (AID 1098).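 Further: score merges spot fluorescence intensity with its signal-to-noise ratio.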 Conditions: fluorescence 635 nm, higher = more signal.
The nature of assay [2]: probe aDKK1 binding to arrayed compounds – biochemical, biotinylated probe, 635/667 nm fluorescence, primary screen (AID 1099).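 Further: score merges 667nm spot fluorescence with signal to noise across triplicate slides.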 Conditions: small-molecule microarray, higher = more signal.
Assay [3] can be described thus: probe aCHRDL2 binding to arrayed compounds – biochemical, biotinylated probe, 635/667 nm fluorescence, primary screen (AID 1100). To be noted: small-molecule microarray, higher = more signal.
Assay [4] can be described thus: change in splice reporter luminescence, either direction, cell-based, HEK293, spliceosome inhibition project, primary screen (AID 1101).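 Further: HEK293 cells carrying a splicing-competent luciferase reporter gene; test concentration not given here.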 To be noted: HEK293 splicing luciferase reporter, 24 h, higher = more signal, called active from +8 up or from −8 down.
The target in assay [5] is Fibroblast growth factor 10 (Homo sapiens) (UniProt O15520). In words: compounds binding fibroblast growth factor 10 – biochemical, small-molecule microarray, 635 nm fluorescence, primary screen (AID 1102). To be noted: FGF10 binding, fluorescence 635 nm, higher = more signal.
Assay [6] deals with glycogen synthase kinase-3 (GSK3A per assay name; protocol says GSK3B). In words: compounds binding glycogen synthase kinase-3 – biochemical, small-molecule microarray, 635 nm fluorescence, GSK3A, primary screen (AID 1103). Further: the record names both GSK3A and GSK3B. Conditions: fluorescence 635 nm, higher = more signal.
Assay [7] addresses Epidermal growth factor receptor (Homo sapiens) (UniProt P00533). In words: compounds binding epidermal growth factor receptor – biochemical, small-molecule microarray, 635 nm fluorescence, primary screen (AID 1104).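 Further: score merges 667 nm emission intensity with spot signal to noise over triplicate slides.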 Conditions: EGFR binding, higher = more signal.
Assay [8] deals with Follistatin-related protein 3 (Homo sapiens) (UniProt O95633). In words: compounds binding follistatin-related protein 3 – biochemical, small-molecule microarray, 635 nm fluorescence, primary screen (AID 1105).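 Further: score merges emission near 667 nm and signal to noise per printed spot across three slides.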 To be noted: FSTL3 binding, higher = more signal.
Assay [9] deals with Dickkopf-related protein 1 (Homo sapiens) (UniProt O94907). The assay is described as follows: small molecules binding DKK1 protein – biochemical, small-molecule microarray, 635 nm fluorescence scan, primary screen (AID 1106).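 Further: score merges emission near 667 nm with signal to noise over three replicate slides.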 To be noted: higher = more signal.
Assay [10] has as its system Inhibin beta A chain (activin A). In words: small molecules binding activin A – biochemical, small-molecule microarray, 635 nm fluorescence scan, primary screen (AID 1107).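 Further: mouse activin A protein probed at 4.33 µg/mL on printed slides; score merges bound-protein fluorescence near 667 nm with spot signal-to-noise.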 Conditions: INHBA, higher = more signal.
In assay [11] the test system is Human papillomavirus type 1a protein E7 (residues 44-93). In words: small molecules binding HPV E7 44-93 – biochemical, small-molecule microarray, residues 44-93, 635 nm fluorescence, primary screen (AID 1108).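 Further: E7 fragment applied at 1 µg/mL in TBST for 1 h at 4 C; score combines spot fluorescence with its signal to noise ratio.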 To be noted: fluorescence 635 nm, higher = more signal.
Assay [12] is described as follows: hepatitis C replication reporter changes, two-sided – Huh7 cells, luciferase reporter, HCV replication inhibitor project, primary screen (AID 1109).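 Further: huh7 hepatoma cells harbouring a luciferase neomycin HCV replicon reporter; luciferase luminescence as measure of HCV replicon replication; test concentration not given here.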 To be noted: Huh7 HCV replicon luciferase reporter, 48 h; higher = more signal. A general note: A reporter such as luciferase makes a cellular process visible.
The target in assay [13] is Left-right determination factor 2 (Homo sapiens) (UniProt O00292). The assay is described as follows: small molecules binding LEFTY2 protein – biochemical, small-molecule microarray, 635 nm fluorescence scan, primary screen (AID 1110). To be noted: higher = more signal.
Assay [14] deals with Calmodulin-1 (Homo sapiens) (UniProt P0DP23). The assay is described as follows: small molecules binding calmodulin-1 with EGTA – biochemical, small-molecule microarray, Cy5-labelled CALM1, profiling panel (AID 1111).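 Further: labelled calmodulin applied in Tris saline Tween buffer holding calcium plus EGTA and DTT.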 To be noted: Cy5-CALM1 binding fluorescence, higher = more signal.
The target is the same in assay [15]. In words: small molecules binding Ca-loaded calmodulin-1 – biochemical, small-molecule microarray, Cy5-labelled CALM1, plus calcium, artefact control for SMM control-protein annotation, profiling panel (AID 1112).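 Further: score merges spot fluorescence with signal to noise from triplicate slides.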 Conditions: Cy5-CALM1 binding fluorescence, higher = more signal.
Assay [16] can be described thus: probe aWnt5a binding to arrayed compounds – biochemical, biotinylated probe, 635/667 nm fluorescence, primary screen (AID 1113).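 Further: score merges 667 nm fluorescence intensity with signal-to-noise per printed feature.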 Conditions: small-molecule microarray, higher = more signal.
Assay [17] can be described thus: probe aShh binding to arrayed compounds – biochemical, biotinylated probe, 635/667 nm fluorescence, primary screen (AID 1114).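 Further: probe is biotin-labelled aShh protein from a stem cell growth factor screen; measures binding of labelled protein to compounds printed on the slide; score merges feature fluorescence at 667 nm with signal-to-noise.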 To be noted: small-molecule microarray, higher = more signal.
A short description of assay [18]: probe aNog binding to arrayed compounds – biochemical, biotinylated probe, 635/667 nm fluorescence, primary screen (AID 1115).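 Further: probe is biotinylated aNog protein used at 0.15 µg/mL for 1 h at 4 C; z-score combines 667 nm fluorescence of each spot with its signal to noise.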 To be noted: small-molecule microarray, higher = more signal.
The target in assay [19] is Torsin-1A-interacting protein 1 (Homo sapiens) (UniProt Q5JTV8). The assay is described as follows: compound microarray binding of lysate hLAP1 – cell lysate, small-molecule microarray, COS7 lysate, 635/667 nm fluorescence, primary screen (AID 1116). Conditions: 635 nm fluorescence, higher = more signal.
For assay [20], the target named is Alpha-bungarotoxin (Bungarus multicinctus) (UniProt P60615). In words: compounds binding labelled alpha-BTX control protein – biochemical, small-molecule microarray, Alexa647 label, 635/667 nm fluorescence, artefact control for SMM control protein annotation, profiling panel (AID 1117). To be noted: alpha-BTX-A647 binding fluorescence, higher = more signal.

Calls of active or inactive are those of the source.

Chain of Follistatin-related protein 3 (Homo sapiens) (O95633 whole entry, looked up): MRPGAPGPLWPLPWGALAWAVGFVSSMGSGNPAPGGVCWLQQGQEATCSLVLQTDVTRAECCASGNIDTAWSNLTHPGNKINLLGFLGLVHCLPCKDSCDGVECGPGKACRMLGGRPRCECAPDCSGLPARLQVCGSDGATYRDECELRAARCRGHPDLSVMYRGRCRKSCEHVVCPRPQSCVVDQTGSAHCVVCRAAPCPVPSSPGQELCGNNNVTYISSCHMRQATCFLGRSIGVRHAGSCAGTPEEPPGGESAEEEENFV
Chain of Left-right determination factor 2 (Homo sapiens) (O00292 whole entry, looked up): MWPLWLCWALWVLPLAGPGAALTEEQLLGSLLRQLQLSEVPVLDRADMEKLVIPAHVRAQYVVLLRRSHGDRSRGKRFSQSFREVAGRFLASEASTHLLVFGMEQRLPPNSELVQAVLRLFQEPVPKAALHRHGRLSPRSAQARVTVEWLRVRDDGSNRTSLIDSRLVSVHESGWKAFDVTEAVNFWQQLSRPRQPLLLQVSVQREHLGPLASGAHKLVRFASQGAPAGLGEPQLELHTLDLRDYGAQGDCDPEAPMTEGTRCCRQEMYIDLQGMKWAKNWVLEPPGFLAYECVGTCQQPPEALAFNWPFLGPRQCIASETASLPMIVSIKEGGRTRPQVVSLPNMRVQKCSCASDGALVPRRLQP
Chain of Alpha-bungarotoxin (Bungarus multicinctus) (P60615 whole entry, looked up): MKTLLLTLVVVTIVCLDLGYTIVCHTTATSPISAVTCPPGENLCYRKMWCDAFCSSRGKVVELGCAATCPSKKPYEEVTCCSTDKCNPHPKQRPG
Chain of Fibroblast growth factor 10 (Homo sapiens) (O15520 whole entry, looked up): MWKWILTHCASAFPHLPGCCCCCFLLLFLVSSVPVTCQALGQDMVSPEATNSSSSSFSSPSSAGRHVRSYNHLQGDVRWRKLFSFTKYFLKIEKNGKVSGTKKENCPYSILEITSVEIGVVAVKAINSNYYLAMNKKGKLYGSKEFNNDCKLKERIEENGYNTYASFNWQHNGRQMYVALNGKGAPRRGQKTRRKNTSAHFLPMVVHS
Chain of Dickkopf-related protein 1 (Homo sapiens) (O94907 whole entry, looked up): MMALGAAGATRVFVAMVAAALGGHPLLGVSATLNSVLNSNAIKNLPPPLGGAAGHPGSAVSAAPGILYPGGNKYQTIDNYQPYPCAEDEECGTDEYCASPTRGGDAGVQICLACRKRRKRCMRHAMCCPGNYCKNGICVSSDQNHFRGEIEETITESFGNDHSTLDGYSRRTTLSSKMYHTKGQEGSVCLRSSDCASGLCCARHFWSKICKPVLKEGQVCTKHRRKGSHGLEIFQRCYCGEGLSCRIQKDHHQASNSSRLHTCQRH
Chain of Torsin-1A-interacting protein 1 (Homo sapiens) (Q5JTV8 whole entry, looked up): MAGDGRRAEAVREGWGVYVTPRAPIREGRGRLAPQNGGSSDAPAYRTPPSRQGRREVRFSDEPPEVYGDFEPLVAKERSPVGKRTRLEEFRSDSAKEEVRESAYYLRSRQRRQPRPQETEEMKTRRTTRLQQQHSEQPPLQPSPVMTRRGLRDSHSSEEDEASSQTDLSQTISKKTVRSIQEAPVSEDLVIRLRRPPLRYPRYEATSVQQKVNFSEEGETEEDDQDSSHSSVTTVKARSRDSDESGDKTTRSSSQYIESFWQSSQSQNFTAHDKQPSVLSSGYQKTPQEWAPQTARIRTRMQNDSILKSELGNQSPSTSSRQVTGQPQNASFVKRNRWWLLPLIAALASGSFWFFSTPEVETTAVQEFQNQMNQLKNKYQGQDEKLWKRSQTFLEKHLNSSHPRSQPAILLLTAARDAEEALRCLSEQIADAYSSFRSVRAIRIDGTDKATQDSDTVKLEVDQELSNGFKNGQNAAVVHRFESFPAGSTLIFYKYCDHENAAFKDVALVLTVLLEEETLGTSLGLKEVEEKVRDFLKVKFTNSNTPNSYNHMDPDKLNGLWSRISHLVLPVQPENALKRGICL
Chain of Epidermal growth factor receptor (Homo sapiens) (P00533 whole entry, looked up): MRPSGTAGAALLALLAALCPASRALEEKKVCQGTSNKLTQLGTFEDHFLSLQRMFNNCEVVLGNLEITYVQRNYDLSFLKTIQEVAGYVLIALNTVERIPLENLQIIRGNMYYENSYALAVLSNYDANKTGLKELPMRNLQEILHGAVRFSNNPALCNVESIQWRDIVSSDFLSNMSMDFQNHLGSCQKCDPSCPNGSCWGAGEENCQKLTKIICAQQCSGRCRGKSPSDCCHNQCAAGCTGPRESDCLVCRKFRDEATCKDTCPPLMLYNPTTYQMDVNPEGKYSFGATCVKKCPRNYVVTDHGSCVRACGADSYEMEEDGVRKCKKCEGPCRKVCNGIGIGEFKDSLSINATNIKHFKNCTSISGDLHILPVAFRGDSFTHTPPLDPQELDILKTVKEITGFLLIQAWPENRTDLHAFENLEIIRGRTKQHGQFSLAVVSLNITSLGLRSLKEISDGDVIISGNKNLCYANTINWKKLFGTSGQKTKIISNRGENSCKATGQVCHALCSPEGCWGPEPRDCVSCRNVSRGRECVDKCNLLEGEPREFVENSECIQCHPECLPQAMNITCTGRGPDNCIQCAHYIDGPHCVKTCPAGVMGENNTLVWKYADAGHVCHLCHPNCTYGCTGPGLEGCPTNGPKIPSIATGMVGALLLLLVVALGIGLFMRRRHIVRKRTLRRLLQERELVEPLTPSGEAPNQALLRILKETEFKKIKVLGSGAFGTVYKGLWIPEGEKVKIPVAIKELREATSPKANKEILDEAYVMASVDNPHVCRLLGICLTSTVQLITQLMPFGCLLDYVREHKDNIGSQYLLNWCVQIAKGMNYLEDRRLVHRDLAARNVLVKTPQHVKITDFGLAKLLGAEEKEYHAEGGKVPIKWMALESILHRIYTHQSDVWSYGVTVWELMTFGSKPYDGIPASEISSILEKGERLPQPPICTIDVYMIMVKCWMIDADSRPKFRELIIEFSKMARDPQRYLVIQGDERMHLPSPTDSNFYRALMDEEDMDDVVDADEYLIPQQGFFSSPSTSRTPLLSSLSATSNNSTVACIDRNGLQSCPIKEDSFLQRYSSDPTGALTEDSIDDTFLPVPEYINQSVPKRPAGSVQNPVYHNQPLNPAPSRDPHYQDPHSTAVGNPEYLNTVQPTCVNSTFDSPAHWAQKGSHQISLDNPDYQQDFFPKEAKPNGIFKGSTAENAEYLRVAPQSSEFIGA

As to `C[C@H]1NC(=O)[C@H](Cc2ccccc2)NC(=O)[C@@]23C(=O)N[C@@H](Cc4ccccc4)C2[C@H](C)[C@@]2(C)O[C@H]2C3/C=C/C/C=C\CNC1=O` (stereo not given in full), the composite z-score in [1] was 0.444; in assay [2], -0.245; in assay [3] it was -0.471; in [5] it was -0.354; in assay [6] it was -1.16; in [7], 0.203. Also, the composite z-score in assay [8] is -0.0523; in assay [9], 0.461; in assay [10], 1.45; in assay [11], -0.794; in [13] it was 0.133; in [14] it was -0.638. The composite z-score in assay [15] was -0.859; in [16], -0.146; in [17] it was -0.324; in assay [18] it was -0.429; in assay [19], -0.214; in [20], -0.407. Moreover, the results for the z-score in assay [4] and in assay [12] were 0.587 (inactive) and 0.136, respectively.

Regarding `COc1ccc(CCNC(=O)[C@@]2(Sc3ccc(C)cc3)CC(=O)N(Cc3ccccc3Cl)[C@@H]2c2ccc(CO)cc2I)cc1`, the composite z-score in assay [1] is 0.661; in assay [2] it was 0.195; in assay [3] it was 0.989; in assay [5], -0.778; in assay [6], 0.351; in assay [7] it was -1.08. The composite z-score in assay [8] is -0.78; in assay [9] it was -1.15; in [10] it was 1.24; in assay [11], 0.552; in assay [13] it was -0.736; in [14] it was -0.252. The composite z-score in assay [15] was -0.0371; in [16] it was -0.184; in [17], 0.157; in assay [18] it was 0.384; in assay [19] it was 1.08; in assay [20], 0.42. Further, the figures for the z-score in assay [4] and in assay [12] were -1.1 (inactive) and -1.98, respectively.

For `C[C@]1(C(=O)NCc2ccccc2)c2ccccc2C(=O)N(Cc2cc(F)cc(C(F)(F)F)c2)[C@H]1c1ccc(CO)cc1`, the composite z-score in [1] is 0.876; in assay [2], 0.214; in [3], 0.637; in assay [5], -0.384; in [6], -0.422; in assay [7] it was -0.505. For the same compound, the composite z-score in assay [8] is -1.45; in assay [9], -1.21; in assay [10], -0.185; in assay [11], 0.376; in [13] it was -1.57; in assay [14], -0.595. Also, the composite z-score was 0.173 in assay [15]; -0.0685 in [16]; 0.0469 in [17]; -0.427 in [18]; -0.168 in [19]; 0.0471 in assay [20]. Also, the results for the z-score in [4] and in [12] were -0.102 (inactive) and -0.44, respectively.

Regarding `Cc1ccccc1C(O)C1C=CC2C(=O)N(C)C(=O)C2N1Nc1ccccc1` (stereo not given), the composite z-score in [1] is 1.06; in assay [2], 0.973; in [3], 1.07; in assay [5], 0.2; in [6], 0.63; in assay [7] it was -0.0369. Besides, the composite z-score in assay [8] was found to be 0.304; in [9], 0.0139; in [10], 1.16; in assay [11], 0.633; in [13], 0.103; in assay [14], 2.3. The composite z-score in assay [15] is 1.06; in assay [16], 0.111; in assay [17], -0.0289; in [18], 1.07; in [19], 1.91; in assay [20], 1.08. The z-score in [4] is 0.0737 (inactive); in assay [12], -0.712.

For `C=C(C(=O)CC[C@H](OC(C)=O)c1ccc(OCCO)cc1)C(C)C`, the composite z-score is -0.478 in assay [1]; -0.267 in assay [2]; -0.906 in assay [3]; 1.37 in assay [5]; -0.479 in assay [6]; 0.982 in assay [7]. For the same compound, the composite z-score in assay [8] was 0.876; in assay [9] it was 2.01; in assay [10] it was -0.0025; in [11] it was -0.268; in assay [13], 1.03; in [14], -0.189. For the same compound, the composite z-score in [15] is -1.39; in [16], -0.1; in assay [17], -0.0157; in assay [18], -0.0965; in assay [19], 0.949; in assay [20], 1.05. Further, the z-score is -3.58 (inactive) in assay [4] and -4.11 in [12].

As for `CCOC(=O)[C@H]1C/C=C/C[C@H](C(=O)OCC)C(=O)O[C@H]2[C@@H](OC)O[C@H](CO)[C@@H](OC(=O)Nc3ccc4c(c3)OCO4)[C@@H]2OC1=O`, the composite z-score was 0.353 in assay [1]; 0.0005 in assay [2]; 0.0193 in assay [3]; 0.79 in [5]; 0.677 in assay [6]; -0.407 in assay [7]. Moreover, the composite z-score in [8] was 0.294; in assay [9], -0.009; in assay [10], 0.456; in assay [11], 0.433; in [13] it was -0.261; in assay [14], 0.346. In addition, the composite z-score in assay [15] was found to be 0.152; in assay [16], 0.0608; in assay [17] it was 0.28; in [18] it was 0.122; in assay [19], 0.591; in assay [20], 0.167. Further, the z-score was -1.14 (inactive) in assay [4] and -3.52 in assay [12].
